# Screen size: about 52,000 compounds; about 1,700 (3.3%) were called active. Cut-off read from the data, not from the text of the source: active = survival mostly below about 52% (no sharp cut-off); inactive = mostly above about 56%. Shown is part of a subset that was picked to be rich in actives.
# Tested on: Wild type
# Experiment: growth inhibition of S. aureus wild type versus tarO mutant, primary screen, teichoic acid synthesis inhibitors, RN4220, OD600 (AID 463173)
# Conditions: S. aureus RN4220 wild type/DeltatarO growth, OD600, 18 h, active compounds read low, screened at 18.75 µg/mL (by protocol)
row,SMILES,survival
1,Cc1ccc(CNS(=O)(=O)c2cc3c(cc2Cl)NC(=O)CO3)o1,124% (inactive)
2,Cc1cc(C)nc(NS(=O)(=O)c2ccc(NC(=O)c3ccccc3O)cc2)n1,127% (inactive)
3,CC1CCN(C(=O)c2cc3n(n2)C(C(F)(F)F)CC(c2ccccc2)N3)C(C)C1 (stereo unspecified),123% (inactive)
4,CN(C)CCNC(=O)c1ccc2c(c1)N(Cc1c(F)cccc1Cl)C(=O)c1ccccc1S2,105% (inactive)
5,CC(=O)c1ccc(NC(=O)Cn2nc(C(F)(F)F)c3c2CCC3)cc1,66% (inactive)
6,COc1ccccc1N=C1SC(C(=O)Nc2ccccc2OC)CC(=O)N1C (stereo unspecified),73% (inactive)
7,CCc1ccc(CNC(=O)c2cc3cc(S(=O)(=O)N4CCCCC4)ccc3n2C)cc1,47% (inactive)
8,COc1cccc(-n2c(=O)c3cc(OC)c(OC)cc3n(CC(=O)Nc3ccc(F)cc3)c2=O)c1,73% (inactive)
9,COc1ccc(-c2noc(COc3ccc(Br)cc3C)n2)cc1OC,11% (active)
10,Cc1ccc(NC2=NCC(=O)N2C2CCCC2)cc1C,104% (inactive)
11,Cc1c2cnn(-c3ccccc3)c(=O)c2c(C)n1C(C)C(=O)NCc1cccc(Br)c1 (stereo unspecified),71% (inactive)
12,Cc1noc(-c2ccc(-c3noc(-c4ccccc4)n3)cc2)n1,-6% (active)
13,Cc1ccc(-n2nc(C)c3c(C(=O)NCc4ccccc4)cc(C4CC4)nc32)cc1,82% (inactive)
14,O=C(CSc1nnc(-c2cccc(F)c2)o1)N1c2ccccc2Sc2ccccc21,103% (inactive)
15,Cc1cccc(OCC(=O)N(Cc2cccc(Cl)c2)Cc2ccco2)c1C,85% (inactive)
16,CCc1nn2c(=O)cc(COC(=O)c3cccc(NC(=O)COc4ccccc4F)c3)nc2s1,124% (inactive)
17,CC(=O)N1CCc2c(sc3c2c(=O)n(-c2ccccc2C)c(=O)n3CC(=O)Nc2ccccc2)C1,69% (inactive)
18,CC(=O)Nc1cccc(NC(=O)Cn2c(-c3cccnc3)ccc(C#N)c2=O)c1,89% (inactive)
19,COc1ccc(-c2cc(C(F)(F)F)nc(SCC(=O)N3CCCCC3)n2)cc1OC,90% (inactive)

row,SMILES,survival
1,CCCCC(=O)Nc1ccc(OCc2cc(=O)n3c(C)csc3n2)cc1,87% (inactive)
2,Fc1cccc(CSc2nc(NCCc3ccccc3)c3ccccc3n2)c1,-3% (active)
3,Nc1c(-c2nc(-c3ccc4c(c3)OCO4)cs2)c2ccccn2c1C(=O)c1ccccc1,86% (inactive)
4,CCC(Cc1ccccc1)NC(=O)Cn1ncc2c3ccccc3n(Cc3ccccc3)c2c1=O (stereo unspecified),80% (inactive)
5,Cc1cccc(CNC(=O)c2ccc3oc(=O)n(Cc4ccccc4)c3c2)c1,60% (inactive)
6,O=C(NCc1cccc(Cl)c1)c1cnc(N2CCCCC2)c2ccccc12,89% (inactive)
7,Cc1oc(-c2ccc(Cl)cc2)nc1Cn1c(=O)cc(C)c2c(C)nn(-c3ccccc3)c21,83% (inactive)
8,O=C(NC1CCCC1)C(c1ccccc1)N(C(=O)c1ccco1)C1CCCC1 (stereo unspecified),88% (inactive)
9,COc1ccc(-c2cc3ncc(C(=O)c4cc([N+](=O)[O-])ccc4O)cn3n2)cc1,58% (inactive)
10,CCc1ccc(-n2c(=O)c3c(C)c(C(=O)N(C)C)sc3n(Cc3cccc(C)c3)c2=O)cc1,80% (inactive)
11,COc1ccccc1NC(=O)c1c(C)cc(C)nc1SCC(=O)Nc1ccc(C)c(C)c1,81% (inactive)
12,COc1ccccc1C1Nc2ccccc2-n2c(-c3ccccc3)c3c(=O)n(C)c(=O)n(C)c3c21 (stereo unspecified),65% (inactive)
13,CCC(C)NC(=O)c1cc2n(n1)CCCN(Cc1ccc(C)cc1)C2=O (stereo unspecified),88% (inactive)
14,COc1ccccc1-c1nnc(SCC(=O)c2ccc(Cl)cc2)n1-c1ccccc1,0% (active)
15,CCOC(=O)C1CCN(S(=O)(=O)c2cc3c4c(c2)C(C)C(=O)N4CCC3)CC1 (stereo unspecified),88% (inactive)
16,Fc1ccc(C(Nc2ccccc2Cl)c2nnc(-c3ccccc3Cl)o2)cc1 (stereo unspecified),89% (inactive)
17,COc1ccc(OCC(=O)OCc2cc(=O)n3cc(C)sc3n2)cc1,1% (active)
18,Cc1ccc(-c2nc3c(c(SCc4ccc(Br)cc4)n2)Cc2c(CO)cnc(C)c2O3)cc1,81% (inactive)
19,CC(=O)c1ccc(N2CCN(C(=O)CCn3cnc4onc(-c5ccc(F)cc5)c4c3=O)CC2)cc1,-6% (active)

row,SMILES,survival
1,Cc1ccc(CNC(=O)c2cc3c(s2)-c2ccccc2SC3)cc1,120% (inactive)
2,COc1ccc(CC(=O)Nc2sc3c(c2C(=O)Nc2ccc(C)cc2)CCCCC3)cc1,136% (inactive)
3,Cc1cccc2sc(N(Cc3cccnc3)C(=O)CCS(=O)(=O)c3ccccc3)nc12,82% (inactive)
4,Cc1nn(C(=O)c2ccccc2F)c(C)c1S(=O)(=O)N1CCCCCC1,70% (inactive)
5,COc1ccc(CNC(=O)c2cnn(-c3ccc(F)cc3)c2-n2cccc2)cc1,113% (inactive)
6,Cc1ccc(Cl)cc1N1CCN(C(=O)c2c(C)oc3ncnc(N4CCCCC4)c23)CC1,-6% (active)
7,N#Cc1nc(COc2ccccc2Cl)oc1NCCc1ccccc1,25% (inactive)
8,Cc1cc(C)n(-c2nc3cc(Cl)c(Cl)cc3nc2Nc2ccc(F)cc2C)n1,82% (inactive)
9,COc1ccc(-c2nc3ccccc3o2)cc1NC(=O)c1ccc(-c2ccc(C)c(Cl)c2)o1,73% (inactive)
10,CC(C)(C)c1cn2ccc3ccccc3c2n1,113% (inactive)
11,CCc1ccc(S(=O)(=O)Nc2cc3c(cc2N2CCOCC2)n(C)c(=O)c(=O)n3C)cc1,1% (active)
12,CN(C)c1ccc(C(CNS(=O)(=O)c2ccc(F)cc2)N2CCCC2)cc1 (stereo unspecified),124% (inactive)
13,O=c1cc(-c2ccccc2)nc(SCc2nc(-c3ccc(C(F)(F)F)cc3)no2)[nH]1,150% (inactive)
14,Cc1cccc(OC(=O)c2cc(-c3ccc(Cl)cc3)on2)c1C,116% (inactive)
15,CNC(=O)C1CCC(Cn2c(=O)c3sccc3n(CC(=O)NCc3ccccc3)c2=O)CC1 (stereo unspecified),0% (active)
16,Cc1c(CCNS(=O)(=O)c2ccccc2)sc2nc(-c3ccc(Cl)cc3)nn12,1% (active)
17,c1ccc(C(c2ccccc2)N2CCN(Cc3nnnn3Cc3ccc4c(c3)OCO4)CC2)cc1,105% (inactive)
18,O=C(Nc1ccccc1)N1CCN(C(=O)c2nsc3ccccc23)CC1,85% (inactive)
